Screens (PubChem)
Only a selection was taken, and hits are over-represented in it overall.
ROC1-CUL1 inh: inhibitors of human ROC1-CUL1 ubiquitin ligase activity | in vitro K48 di-Ub FRET, acceptor:donor ratio, 45 min | AID 1347404 | hit rate 0.6% among 140,000 | inhibition, % at 10 µM | P62877+Q13616; in the data active = inhibition above about 25%
Target sequence (P62877 whole entry, looked up): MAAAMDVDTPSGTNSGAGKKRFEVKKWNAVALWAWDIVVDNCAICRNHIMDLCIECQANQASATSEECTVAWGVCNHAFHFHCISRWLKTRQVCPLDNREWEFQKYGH
Target sequence (Q13616 whole entry, looked up): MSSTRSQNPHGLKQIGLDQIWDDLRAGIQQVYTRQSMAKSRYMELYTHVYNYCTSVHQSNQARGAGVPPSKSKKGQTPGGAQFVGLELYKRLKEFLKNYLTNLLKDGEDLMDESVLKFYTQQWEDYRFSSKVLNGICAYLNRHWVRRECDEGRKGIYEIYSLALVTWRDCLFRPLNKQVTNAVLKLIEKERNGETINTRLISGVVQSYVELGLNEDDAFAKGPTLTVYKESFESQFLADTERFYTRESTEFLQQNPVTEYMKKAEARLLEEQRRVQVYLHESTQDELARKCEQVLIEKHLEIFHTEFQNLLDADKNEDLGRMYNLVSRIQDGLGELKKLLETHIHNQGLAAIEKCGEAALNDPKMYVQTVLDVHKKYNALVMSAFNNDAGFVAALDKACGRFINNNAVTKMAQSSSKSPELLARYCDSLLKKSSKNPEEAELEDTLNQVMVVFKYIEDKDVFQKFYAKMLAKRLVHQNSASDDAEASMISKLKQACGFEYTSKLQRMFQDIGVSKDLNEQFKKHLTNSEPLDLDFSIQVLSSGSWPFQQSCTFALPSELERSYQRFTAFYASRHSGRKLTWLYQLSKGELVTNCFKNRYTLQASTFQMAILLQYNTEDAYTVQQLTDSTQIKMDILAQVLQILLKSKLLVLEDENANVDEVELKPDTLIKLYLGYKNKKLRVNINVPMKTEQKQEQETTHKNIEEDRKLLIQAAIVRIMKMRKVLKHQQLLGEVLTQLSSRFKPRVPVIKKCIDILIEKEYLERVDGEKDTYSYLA
* = called active by the depositor.

SMILES	ROC1-CUL1 inh
CCOC(=O)C1=C(c2ccccc2)N=c2s/c(=C\c3cc([N+](=O)[O-])ccc3O)c(=O)n2C1c1cccc(OC)c1 (stereo not given)	59.8*
Cc1cc(C)cc(NS(=O)(=O)c2cc3[nH]c(=O)c(=O)[nH]c3cc2C)c1	-7.7
Cc1ccccc1OCC(=O)NNc1ccc([N+](=O)[O-])cc1[N+](=O)[O-]	35.9*
CCOC(=O)c1ccc(N2NC(=O)/C(=C/c3ccc(OC(=O)c4cccs4)c(OC)c3)C2=O)cc1	24.5
CC(=O)OCc1c(C)cc(C)c(/C=C(/C#N)C(N)=S)c1C	-10.2
Cc1ccc([N+](=O)[O-])c(OCCNCC2CCCO2)c1 (stereo not given)	4.2
CCC(=O)N(CCN1CCCCC1)CC1CCCN(C2CCCC2)C1 (stereo not given)	-5.4
CC1=NN(c2ccccc2)C(=O)/C1=C(\C)c1ccc(-c2ccccc2)cc1	-10.5
Cc1cc(Cl)ccc1OC1C(=O)N(c2cccc(C(F)(F)F)c2)C1c1ccc2c(c1)OCO2 (stereo not given)	-4.1
O=C1NN(c2ccc(Cl)cc2)C(=O)/C1=C\c1ccc(F)cc1	38.5*
CCC1CCc2nc3sc(C(=O)Nc4ccc(C)c(F)c4)c(N)c3cc2C1 (stereo not given)	-17.6
CCOc1cc(-c2ccc(O)c(O)c2)cc(=Nc2ccc(Br)cc2)c2c(C)oc(C)c12	49.7*
COc1ccc(C2=C(C#N)C(=S)N=C(C3CC3)C2)cc1	-1.3
O=c1[nH]nnc2c1sc1nc3c(c(-c4ccc(Cl)cc4)c12)CCCC3	2.9
Cc1ccc(/C=C2/C(=N)N3N=C(c4ccc(C)cc4)SC3=NC2=O)cc1	5.7
NS(=O)(=O)c1ccc(N=C2NC(=O)C(CC(=O)O)S2)cc1 (stereo not given)	-0.3
CN(C)c1nc(Cl)nc(N(C#N)CN2C(=O)c3ccccc3C2=O)n1	6.0
CCCCCC12CCC(CC(=O)O)(CC1)CC2	2.0
COc1ccc(NC(=O)N=C2CN(CC(C)C)C(=O)c3ccccc32)c(OC)c1	-7.0
CC1=NC(SCC(=O)c2ccccc2)=C(C#N)C(c2ccccc2)C1C(=O)Nc1ccccc1 (stereo not given)	6.0
CCOC(=O)c1nn(-c2ccc(C)cc2)c(N=Nc2ccc3c(c2)OCCO3)c1O	-0.6
Cc1ccc(N2NC(=O)/C(=C/c3ccc(F)cc3)C2=O)cc1	71.3*
CCCCN1C(=O)C(=O)N(c2ccccc2)C1=S	1.4
CCCCc1ccc(N2CC(C(=O)O)CC2=O)cc1 (stereo not given)	7.1
Nc1ccsc1/C=C/c1cccs1	2.9
SMILES	ROC1-CUL1 inh
Cc1cccc(-n2c(C)cn3c4c(=O)[nH]c(=O)n(C)c4nc23)c1	2.9
COC(=O)c1ccc(-c2nc(-c3ccccc3)no2)cc1	0.0
Cc1ccc(NC(=O)CN2C(=O)S/C(=C\c3ccc(N4CCOCC4)cc3C)C2=O)c(C)c1	-7.2
Fc1ccc(-c2n[nH]c(=S)n2-c2ccccc2)cc1	36.0*
CC(C)(C)c1[nH]nc2c1C(c1cccs1)C(C#N)C(=N)O2 (stereo not given)	7.5
CC1=NN(c2ccccc2)C(=O)C1C(c1ccc(Cl)cc1)C1C(=O)N(c2ccccc2)N=C1C (stereo not given)	61.1*
C=CCN1C(=O)NC(=O)/C(=C/c2ccccc2OCc2ccc(Cl)cc2Cl)C1=O	-5.2
CC(C)=NNC(=O)c1nnn(-c2nonc2N)c1CN1CCOCC1	0.0
CCc1cccc2c(/C=C3/C(=O)NC(=S)N(CC)C3=O)cn(CCOc3ccccc3Cl)c12	-1.7
COc1ccc(NC(=O)C(OC(C)=O)C(OC(C)=O)C(OC(C)=O)C(OC(C)=O)C(=O)Nc2ccc(OC)cc2)cc1 (stereo not given)	4.9
CC(/C=C/c1ccco1)=N/NC(=O)c1ccccc1Cl	-1.9
Cc1[nH]n(-c2ccccc2)c(=O)c1/C=N/NC(=O)Cc1ccc(Br)cc1	0.2
COc1ccc(S(=O)(=O)Nc2ccc(-c3cn4ccsc4n3)cc2)cc1C	3.7
CCC1CCc2c(sc(NC(=O)c3cc(-c4ccco4)nc4ccccc34)c2C(N)=O)C1 (stereo not given)	42.7*
COc1cc(CNc2ccc(N3CCCC3)cc2)cc(Br)c1OCc1ccc(F)cc1	-28.1
CCCC1=Nc2nc(NCc3ccccc3OC)nn2C(=O)C1	7.0
N#Cc1ccccc1-c1ccc(/C=C2/SC(=O)NC2=O)o1	-3.5
COc1cc(/C=C2/C(=O)N(c3cccc(Cl)c3)N=C2C)ccc1OC(=O)c1cccs1	-9.4
O=C1NC(=S)N=C1Cc1ccc(OCc2cccc(C(=O)O)c2)cc1	25.7*
Cc1cccc(C)c1NC(=O)CN1C(=O)S/C(=C\c2cccn2-c2cccc(C(=O)O)c2)C1=O	-2.7
COC(=O)c1c(C)sc(-c2c(-c3cccc(Cl)c3)[nH]c3c2c(=O)[nH]c(=O)n3C)c1O	28.3*
C1=C(c2ccc(-c3ccccc3)cc2)N2C(=NN=C(c3ccccc3)C2c2ccccc2)S1 (stereo not given)	-18.5
CCCCN1C(=O)C(=Cc2cccs2)C(=O)N(CCCC)C1=S	4.0
O=C1N=c2ccccc2=C1c1sc(Nc2ccc(Br)cc2)nc1O	4.0
COc1ccccc1C(=O)Nc1ccc(C)cn1	-3.6
O=C(NN1CC(C(=O)O)CC1=O)c1ccccc1 (stereo not given)	1.9
CC(C)c1ccc(CNc2ccc(O)cc2)cc1	2.9
CC(C)=CC(=O)/C=C(/C)c1cccs1	-5.4
CCn1c(Sc2ccc([N+](=O)[O-])cc2[N+](=O)[O-])nc2ccccc21	8.4
